{
  "source": "the supplement of paper PMC12024424",
  "note": "Counter-ions that a name gives are not always drawn.",
  "data": [
    {"system": "Staphylococcus aureus Sa2 (MRSA, cystic fibrosis isolate)", "assay": "growth reduction vs untreated control (OD550); higher = stronger antibacterial activity", "conditions": "0.1 mM; 24 h", "experimental": "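Single-dose screen of the MedChem Express Drug Repurposing Library (0.1 mM, 1% DMSO) against planktonic MRSA S. aureus Sa2 (CF isolate) in TSB in 96-well plates, 37 °C aerobic, 24 h. Assays were run in triplicate and repeated twice.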", "units": {"growth reduction": "%"}, "values": [
      {"smiles": "O=C(O)c1ccc2nc(-c3cc(Cl)cc(Cl)c3)oc2c1", "note": "[Tafamidis]", "growth reduction": 99.5},
      {"smiles": "Clc1ccc(CO/N=C(\\Cn2ccnc2)c2ccc(Cl)cc2Cl)c(Cl)c1", "note": "[Oxiconazole nitrate]", "growth reduction": 100},
      {"smiles": "O=c1ccc2ccc(O)c(O)c2o1", "note": "[Daphnetin]", "growth reduction": 94.5},
      {"smiles": "CCCSc1nc(N[C@@H]2C[C@H]2c2ccc(F)c(F)c2)c2nnn([C@@H]3C[C@H](OCCO)[C@@H](O)[C@H]3O)c2n1", "note": "[Ticagrelor]", "growth reduction": 100},
      {"smiles": "Cc1ccc(NC(=O)c2ccc(CN3CCN(C)CC3)cc2)cc1Nc1nc(-c2cccnc2)cs1", "note": "[Masitinib (mesylate)]", "growth reduction": 100},
      {"smiles": "CCc1nc(-c2cccc(C)c2)c(-c2ccnc(NC(=O)c3ccccc3)c2)s1", "growth reduction": 100},
      {"smiles": "O=C1NCCN1CCN1CCC(c2cn(-c3ccc(F)cc3)c3ccc(Cl)cc23)CC1", "note": "[Sertindole]", "growth reduction": 93.6},
      {"smiles": "CC(C)Nc1nc2cc(Cl)c(Cl)cc2n1[C@H]1O[C@@H](CO)[C@H](O)[C@@H]1O", "note": "[Maribavir]", "growth reduction": 92.7},
      {"smiles": "CC(C)(O)c1ccccc1CC[C@@H](SCC1(CC(=O)O)CC1)c1cccc(/C=C/c2ccc3ccc(Cl)cc3n2)c1", "note": "[Montelukast (sodium)]", "growth reduction": 100},
      {"smiles": "Cc1ccc(-n2[nH]c(C)c(N=Nc3cccc(-c4cccc(C(=O)O)c4)c3O)c2=O)cc1C", "note": "[Eltrombopag (Olamine)]", "growth reduction": 95.9},
      {"smiles": "CO[C@H](C(=O)[C@@H](O)[C@@H](C)O)[C@@H]1Cc2cc3cc(O[C@H]4C[C@@H](O[C@H]5C[C@@H](O)[C@H](O)[C@@H](C)O5)[C@H](O)[C@@H](C)O4)c(C)c(O)c3c(O)c2C(=O)[C@H]1O[C@H]1C[C@@H](O[C@H]2C[C@@H](O[C@H]3C[C@](C)(O)[C@H](O)[C@@H](C)O3)[C@@H](O)[C@@H](C)O2)[C@H](O)[C@@H](C)O1", "note": "[Plicamycin]", "growth reduction": 99.6},
      {"smiles": "CC(C)c1c(C(=O)Nc2ccccc2)c(-c2ccccc2)c(-c2ccc(F)cc2)n1CC[C@@H](O)C[C@@H](O)CC(=O)O", "note": "[Atorvastatin (hemicalcium salt)]", "growth reduction": 99.7},
      {"smiles": "Oc1c(Br)cc(Br)c2cccnc12", "note": "[Broxyquinoline]", "growth reduction": 100},
      {"smiles": "C[C@]1(O)C[C@@H](c2nc(-c3ccc4ccc(-c5ccccc5)nc4c3)c3c(N)nccn32)C1", "note": "[Linsitinib]", "growth reduction": 100},
      {"smiles": "NC(=O)C1=C(O)[C@@]2(O)C(=O)C3=C(O)c4c(O)cccc4C[C@H]3C[C@H]2CC1=O", "note": "[Incyclinide]", "growth reduction": 100},
      {"smiles": "COC(=O)N[C@H](C(=O)N1CCC[C@H]1c1nc(-c2ccc3c(c2)O[C@@H](c2ccccc2)n2c-3cc3cc(-c4c[nH]c([C@@H]5CCCN5C(=O)[C@@H](NC(=O)OC)C(C)C)n4)ccc32)c[nH]1)C(C)C", "note": "[Elbasvir]", "growth reduction": 97.8},
      {"smiles": "Cc1ccc(C(=O)N(CCCN)[C@@H](c2oc3cc(Cl)ccc3c(=O)c2Cc2ccccc2)C(C)C)cc1", "growth reduction": 100},
      {"smiles": "CN(CCCCCCCCCCN(C)C(=O)Oc1cccc([N+](C)(C)C)c1)C(=O)Oc1cccc([N+](C)(C)C)c1", "note": "[Demecarium Bromide]", "growth reduction": 100},
      {"smiles": "Cc1c2c(nn1C)CSCc1cc(n(C)n1)CSc1cc(c3ccccc3c1)OCCCc1c(C(=O)O)n(C)c3c-2c(Cl)ccc13", "growth reduction": 100},
      {"smiles": "N=C(N)c1ccc(OCCCCCOc2ccc(C(=N)N)cc2)cc1", "note": "[Pentamidine (isethionate)]", "growth reduction": 100},
      {"smiles": "CCN1CCN(c2ccc(Nc3cc(N(C)C(=O)Nc4c(Cl)c(OC)cc(OC)c4Cl)ncn3)cc2)CC1", "note": "[Infigratinib]", "growth reduction": 100},
      {"smiles": "O=C(O)CCCc1cc2cc(Cl)ccc2n1S(=O)(=O)c1ccc2ncsc2c1", "note": "[Lanifibranor]", "growth reduction": 99.1},
      {"smiles": "N#Cc1ccc(Oc2ccc3c(c2)COB3O)cc1", "note": "[Crisaborole]", "growth reduction": 100},
      {"smiles": "Cn1c(O)c(C2=c3ccccc3=NC2=O)c2ccccc21", "note": "[Meisoindigo]", "growth reduction": 100},
      {"smiles": "C=C(C)[C@@H]1CC[C@]2(C(=O)O)CC[C@]3(C)[C@H](CC[C@@H]4[C@@]5(C)CC[C@H](OC(=O)CC(C)(C)C(=O)O)C(C)(C)[C@@H]5CC[C@]43C)[C@@H]12", "note": "[Bevirimat]", "growth reduction": 96.7},
      {"smiles": "COC(=O)C1=C(C)NC(C)=C(C(=O)OC(C)C)C1c1cccc2nonc12", "note": "(stereo not given) [Isradipine]", "growth reduction": 100},
      {"smiles": "Cc1cc(C2CCCCC2)n(O)c(=O)c1", "note": "[Ciclopirox]", "growth reduction": 99.3},
      {"smiles": "COc1cc2c(cc1Cc1cccc(Cl)c1F)c(=O)c(C(=O)O)cn2[C@H](CO)C(C)C", "note": "[Elvitegravir]", "growth reduction": 100},
      {"smiles": "O=C1[C@H](CC[C@H](O)c2ccc(F)cc2)[C@@H](c2ccc(O)cc2)N1c1ccc(F)cc1", "note": "[Ezetimibe]", "growth reduction": 91.7},
      {"smiles": "Cc1cn(-c2cc(NC(=O)c3ccc(C)c(Nc4nccc(-c5cccnc5)n4)c3)cc(C(F)(F)F)c2)cn1", "note": "[Nilotinib]", "growth reduction": 100},
      {"smiles": "O=C(O)c1cc(F)c2nc(N3[C@@H]4CC[C@H]3C[C@@H](OCc3c(-c5ccccc5OC(F)(F)F)noc3C3CC3)C4)sc2c1", "note": "[Tropifexor]", "growth reduction": 100},
      {"smiles": "CN1CCN(c2ccc3nc(-c4c(N)c5c(F)cccc5[nH]c4=O)[nH]c3c2)CC1", "note": "[Dovitinib (lactate)]", "growth reduction": 96},
      {"smiles": "CC[C@H]1[C@@H](O)[C@@H]2[C@H](CC[C@]3(C)[C@@H]([C@H](C)CCC(=O)O)CC[C@@H]23)[C@@]2(C)CC[C@@H](O)C[C@@H]12", "note": "[Obeticholic acid]", "growth reduction": 94.4},
      {"smiles": "Cc1cc(-c2nc(CN3CCNCC3)no2)cc2c1C(=O)N(Cc1ccc(OC(F)(F)F)cc1)C2", "growth reduction": 100},
      {"smiles": "CN1CCCC(CC2c3ccccc3Sc3ccccc32)C1", "note": "(stereo not given) [Metixene hydrochloride hydrate]", "growth reduction": 100},
      {"smiles": "CC(C)(C)NCC(O)COc1ccccc1C1CCCC1", "note": "(single isomer, unassigned; (+)) [(+)-Penbutolol]", "growth reduction": 91},
      {"smiles": "CCOc1cc(CC(=O)N[C@@H](CC(C)C)c2ccccc2N2CCCCC2)ccc1C(=O)O", "note": "[Repaglinide]", "growth reduction": 96.9},
      {"smiles": "Cc1noc(-c2ccc(-c3ccc(C4(C(=O)O)CC4)cc3)cc2)c1NC(=O)O[C@H](C)c1ccccc1", "growth reduction": 100},
      {"smiles": "CC1(C)CCC(C)(C)c2cc(NC(=O)c3ccc(C(=O)O)cc3)ccc21", "note": "[Tamibarotene]", "growth reduction": 95.5},
      {"smiles": "COCCNCc1ccc(-c2cc3nccc(Oc4ccc(NC(=O)C5(C(=O)Nc6ccc(F)cc6)CC5)cc4F)c3s2)nc1", "note": "[Sitravatinib]", "growth reduction": 100}
    ]}
  ]
}
